Measured values: the supplement of paper PMC11732987, “Enantioselective OTUD7B fragment discovery through chemoproteomics screening and high-throughput optimisation” (Communications Chemistry, 2025)

Tests used:
Assay in all cases: log2 ratio of Biotin-Ahx-Ub-VS probe labelling (fragment/DMSO); higher = less target engagement (more negative = stronger competition), active = hit call of the paper (q ≤ 0.05, log2 ratio ≤ -1)
Settings in all cases: compound concentration: 200 uM; treatment time: 3 h
[1] = target: T1, USP42 (UniProt Q9H9J4)
T1 sequence (whole entry): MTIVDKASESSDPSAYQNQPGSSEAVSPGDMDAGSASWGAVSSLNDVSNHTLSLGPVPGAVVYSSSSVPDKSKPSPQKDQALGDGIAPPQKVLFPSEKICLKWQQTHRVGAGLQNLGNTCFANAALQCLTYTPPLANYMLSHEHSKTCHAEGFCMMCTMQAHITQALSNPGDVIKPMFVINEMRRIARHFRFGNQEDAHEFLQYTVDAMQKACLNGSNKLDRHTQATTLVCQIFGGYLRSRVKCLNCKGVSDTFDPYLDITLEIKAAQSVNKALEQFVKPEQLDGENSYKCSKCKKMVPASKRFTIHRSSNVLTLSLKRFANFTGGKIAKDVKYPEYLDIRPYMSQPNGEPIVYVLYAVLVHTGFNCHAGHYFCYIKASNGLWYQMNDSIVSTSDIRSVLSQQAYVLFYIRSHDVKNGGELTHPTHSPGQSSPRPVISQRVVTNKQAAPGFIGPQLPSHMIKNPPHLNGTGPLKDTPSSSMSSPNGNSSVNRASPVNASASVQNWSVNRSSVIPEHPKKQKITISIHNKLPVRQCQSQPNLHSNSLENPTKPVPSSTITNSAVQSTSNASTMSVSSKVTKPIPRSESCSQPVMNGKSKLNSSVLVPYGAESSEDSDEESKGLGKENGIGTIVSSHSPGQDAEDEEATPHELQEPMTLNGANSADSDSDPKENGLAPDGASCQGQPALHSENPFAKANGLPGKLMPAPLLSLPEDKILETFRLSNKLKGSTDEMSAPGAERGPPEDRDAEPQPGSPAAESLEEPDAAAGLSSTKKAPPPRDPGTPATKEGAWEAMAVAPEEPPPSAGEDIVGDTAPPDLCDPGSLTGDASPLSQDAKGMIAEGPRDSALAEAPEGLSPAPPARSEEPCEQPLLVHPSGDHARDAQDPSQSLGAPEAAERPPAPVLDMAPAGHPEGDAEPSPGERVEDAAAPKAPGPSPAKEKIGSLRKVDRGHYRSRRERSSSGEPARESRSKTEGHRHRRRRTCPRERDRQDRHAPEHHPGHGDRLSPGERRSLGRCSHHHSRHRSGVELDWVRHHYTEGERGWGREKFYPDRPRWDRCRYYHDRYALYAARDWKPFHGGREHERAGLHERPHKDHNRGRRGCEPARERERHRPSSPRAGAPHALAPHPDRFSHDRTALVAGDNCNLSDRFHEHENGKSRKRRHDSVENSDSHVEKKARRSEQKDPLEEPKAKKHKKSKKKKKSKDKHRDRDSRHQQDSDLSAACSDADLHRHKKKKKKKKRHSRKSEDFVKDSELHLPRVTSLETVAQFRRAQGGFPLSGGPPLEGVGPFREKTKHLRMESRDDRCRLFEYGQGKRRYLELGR
Procedure, shortened: (§1)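 Labelled DUBs from HEK293T lysate were NeutrAvidin-enriched, digested with LysC and trypsin, and run by diaPASEF LC-MS/MS. Before that, each 495 µg sample in Tris/CHAPS/IGEPAL buffer with protease inhibitors was treated in triplicate with fragment at 200 µM or vehicle for 3 h, then with Biotin-Ahx-Ub-VS at 0.5 µM final for 1 h. Values are average log2 ratios of fragment over vehicle by unpaired t-test, based on global-median-normalised Spectronaut label-free quantities from proteins with ≥2 unique peptides.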

[2] = target: USP46 (UniProt P62068)
Chain of USP46 (P62068 whole entry): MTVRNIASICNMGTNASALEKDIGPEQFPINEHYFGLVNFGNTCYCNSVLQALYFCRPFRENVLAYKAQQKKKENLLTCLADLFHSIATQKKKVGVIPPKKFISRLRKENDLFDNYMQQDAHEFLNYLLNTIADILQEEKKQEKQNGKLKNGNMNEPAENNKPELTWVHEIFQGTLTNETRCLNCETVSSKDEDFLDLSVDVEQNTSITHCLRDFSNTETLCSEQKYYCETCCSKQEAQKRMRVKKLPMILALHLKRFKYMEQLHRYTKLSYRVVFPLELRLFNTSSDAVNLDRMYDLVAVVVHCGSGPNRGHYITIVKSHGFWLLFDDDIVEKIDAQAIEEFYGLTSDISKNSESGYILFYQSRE
Procedure, shortened: as §1

[3] = target: T2, USP47 (UniProt Q96K76)
T2 sequence (whole entry): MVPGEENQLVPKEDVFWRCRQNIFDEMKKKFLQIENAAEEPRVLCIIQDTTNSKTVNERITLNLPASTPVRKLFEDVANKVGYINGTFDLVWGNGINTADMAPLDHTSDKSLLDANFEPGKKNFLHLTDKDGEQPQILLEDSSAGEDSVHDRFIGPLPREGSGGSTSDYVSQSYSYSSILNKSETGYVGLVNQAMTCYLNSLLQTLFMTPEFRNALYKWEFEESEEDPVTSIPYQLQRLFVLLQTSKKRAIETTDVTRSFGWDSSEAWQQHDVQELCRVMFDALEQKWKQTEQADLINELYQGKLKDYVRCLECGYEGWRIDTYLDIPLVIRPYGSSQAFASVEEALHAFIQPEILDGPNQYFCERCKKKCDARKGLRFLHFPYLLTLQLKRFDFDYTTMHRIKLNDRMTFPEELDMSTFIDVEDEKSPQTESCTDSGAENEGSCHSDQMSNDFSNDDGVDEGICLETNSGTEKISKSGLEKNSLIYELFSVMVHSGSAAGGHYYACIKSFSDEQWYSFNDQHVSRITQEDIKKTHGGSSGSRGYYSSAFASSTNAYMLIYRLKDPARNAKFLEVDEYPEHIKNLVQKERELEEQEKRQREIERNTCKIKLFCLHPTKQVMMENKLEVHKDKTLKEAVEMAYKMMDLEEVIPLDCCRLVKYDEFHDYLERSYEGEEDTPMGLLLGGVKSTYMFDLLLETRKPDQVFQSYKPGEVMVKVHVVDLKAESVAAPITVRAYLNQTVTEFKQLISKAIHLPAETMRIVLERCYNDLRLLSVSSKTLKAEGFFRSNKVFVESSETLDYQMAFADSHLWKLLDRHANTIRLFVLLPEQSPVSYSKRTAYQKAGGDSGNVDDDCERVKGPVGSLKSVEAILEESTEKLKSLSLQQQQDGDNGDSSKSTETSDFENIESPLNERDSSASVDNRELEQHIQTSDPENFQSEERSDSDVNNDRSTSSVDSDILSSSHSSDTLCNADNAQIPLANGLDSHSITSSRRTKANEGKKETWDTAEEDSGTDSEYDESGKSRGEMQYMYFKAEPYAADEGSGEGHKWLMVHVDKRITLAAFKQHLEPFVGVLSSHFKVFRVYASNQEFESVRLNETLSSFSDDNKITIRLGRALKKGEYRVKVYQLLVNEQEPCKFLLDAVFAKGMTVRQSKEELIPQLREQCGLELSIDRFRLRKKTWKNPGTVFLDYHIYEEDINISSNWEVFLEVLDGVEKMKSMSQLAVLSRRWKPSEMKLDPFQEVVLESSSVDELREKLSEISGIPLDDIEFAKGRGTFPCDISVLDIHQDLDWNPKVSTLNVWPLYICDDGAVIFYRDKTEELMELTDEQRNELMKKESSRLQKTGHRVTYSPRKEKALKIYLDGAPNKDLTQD
Procedure, shortened: as §1

[4] = target: T3, USP48 (UniProt Q86UV5)
T3 sequence (whole entry): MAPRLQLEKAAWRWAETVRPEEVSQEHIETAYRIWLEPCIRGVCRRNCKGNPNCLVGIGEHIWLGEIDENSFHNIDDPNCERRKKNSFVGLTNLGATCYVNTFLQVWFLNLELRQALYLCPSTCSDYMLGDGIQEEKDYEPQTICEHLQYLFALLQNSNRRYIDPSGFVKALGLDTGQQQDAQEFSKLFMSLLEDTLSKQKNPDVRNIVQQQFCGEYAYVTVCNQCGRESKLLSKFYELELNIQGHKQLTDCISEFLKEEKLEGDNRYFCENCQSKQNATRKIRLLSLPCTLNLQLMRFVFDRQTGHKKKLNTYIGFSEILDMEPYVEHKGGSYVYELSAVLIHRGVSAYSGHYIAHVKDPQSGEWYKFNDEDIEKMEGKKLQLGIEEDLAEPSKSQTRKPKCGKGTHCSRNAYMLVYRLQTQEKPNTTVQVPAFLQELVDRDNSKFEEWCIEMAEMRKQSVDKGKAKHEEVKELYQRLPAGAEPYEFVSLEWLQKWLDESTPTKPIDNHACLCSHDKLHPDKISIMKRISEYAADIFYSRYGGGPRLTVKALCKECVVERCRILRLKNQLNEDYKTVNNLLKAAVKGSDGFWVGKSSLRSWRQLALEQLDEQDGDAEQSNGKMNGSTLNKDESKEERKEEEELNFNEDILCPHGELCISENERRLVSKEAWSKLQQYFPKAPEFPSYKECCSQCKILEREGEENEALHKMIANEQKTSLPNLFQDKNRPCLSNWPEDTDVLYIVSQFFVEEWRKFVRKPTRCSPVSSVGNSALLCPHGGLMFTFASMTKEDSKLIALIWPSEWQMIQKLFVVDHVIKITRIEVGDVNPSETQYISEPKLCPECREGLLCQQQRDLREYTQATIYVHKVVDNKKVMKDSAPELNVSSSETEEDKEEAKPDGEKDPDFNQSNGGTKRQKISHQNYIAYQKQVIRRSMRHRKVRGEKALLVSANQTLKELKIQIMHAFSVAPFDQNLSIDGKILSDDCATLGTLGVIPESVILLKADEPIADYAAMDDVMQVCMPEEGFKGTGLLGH
Procedure, shortened: as §1

[5] = target: T4, USP5 (UniProt P45974)
T4 sequence (whole entry): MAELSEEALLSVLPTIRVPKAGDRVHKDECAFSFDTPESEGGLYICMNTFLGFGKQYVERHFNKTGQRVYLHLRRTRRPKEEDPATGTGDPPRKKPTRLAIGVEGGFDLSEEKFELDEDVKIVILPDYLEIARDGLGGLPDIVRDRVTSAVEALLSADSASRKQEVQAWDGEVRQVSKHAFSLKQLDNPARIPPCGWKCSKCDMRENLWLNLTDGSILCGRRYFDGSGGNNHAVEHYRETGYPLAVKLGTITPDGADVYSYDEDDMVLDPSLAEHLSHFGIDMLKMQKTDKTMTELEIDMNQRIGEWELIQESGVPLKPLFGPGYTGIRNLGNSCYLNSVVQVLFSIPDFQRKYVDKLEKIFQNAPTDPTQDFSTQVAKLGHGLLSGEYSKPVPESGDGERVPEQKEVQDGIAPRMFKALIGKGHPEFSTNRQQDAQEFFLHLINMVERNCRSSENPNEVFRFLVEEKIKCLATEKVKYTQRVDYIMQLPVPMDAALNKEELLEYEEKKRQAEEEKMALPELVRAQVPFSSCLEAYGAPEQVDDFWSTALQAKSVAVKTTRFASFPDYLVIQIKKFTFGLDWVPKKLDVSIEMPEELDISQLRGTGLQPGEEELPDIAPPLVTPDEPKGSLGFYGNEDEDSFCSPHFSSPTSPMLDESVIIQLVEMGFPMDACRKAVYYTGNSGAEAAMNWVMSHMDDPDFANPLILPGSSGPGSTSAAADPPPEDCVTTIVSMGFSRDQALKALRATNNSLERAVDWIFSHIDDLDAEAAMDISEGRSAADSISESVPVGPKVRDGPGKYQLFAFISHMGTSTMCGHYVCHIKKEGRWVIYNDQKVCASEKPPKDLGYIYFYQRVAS
Procedure, shortened: as §1

[6] = target: USP54 (UniProt Q70EL1)
Chain of USP54 (Q70EL1 whole entry): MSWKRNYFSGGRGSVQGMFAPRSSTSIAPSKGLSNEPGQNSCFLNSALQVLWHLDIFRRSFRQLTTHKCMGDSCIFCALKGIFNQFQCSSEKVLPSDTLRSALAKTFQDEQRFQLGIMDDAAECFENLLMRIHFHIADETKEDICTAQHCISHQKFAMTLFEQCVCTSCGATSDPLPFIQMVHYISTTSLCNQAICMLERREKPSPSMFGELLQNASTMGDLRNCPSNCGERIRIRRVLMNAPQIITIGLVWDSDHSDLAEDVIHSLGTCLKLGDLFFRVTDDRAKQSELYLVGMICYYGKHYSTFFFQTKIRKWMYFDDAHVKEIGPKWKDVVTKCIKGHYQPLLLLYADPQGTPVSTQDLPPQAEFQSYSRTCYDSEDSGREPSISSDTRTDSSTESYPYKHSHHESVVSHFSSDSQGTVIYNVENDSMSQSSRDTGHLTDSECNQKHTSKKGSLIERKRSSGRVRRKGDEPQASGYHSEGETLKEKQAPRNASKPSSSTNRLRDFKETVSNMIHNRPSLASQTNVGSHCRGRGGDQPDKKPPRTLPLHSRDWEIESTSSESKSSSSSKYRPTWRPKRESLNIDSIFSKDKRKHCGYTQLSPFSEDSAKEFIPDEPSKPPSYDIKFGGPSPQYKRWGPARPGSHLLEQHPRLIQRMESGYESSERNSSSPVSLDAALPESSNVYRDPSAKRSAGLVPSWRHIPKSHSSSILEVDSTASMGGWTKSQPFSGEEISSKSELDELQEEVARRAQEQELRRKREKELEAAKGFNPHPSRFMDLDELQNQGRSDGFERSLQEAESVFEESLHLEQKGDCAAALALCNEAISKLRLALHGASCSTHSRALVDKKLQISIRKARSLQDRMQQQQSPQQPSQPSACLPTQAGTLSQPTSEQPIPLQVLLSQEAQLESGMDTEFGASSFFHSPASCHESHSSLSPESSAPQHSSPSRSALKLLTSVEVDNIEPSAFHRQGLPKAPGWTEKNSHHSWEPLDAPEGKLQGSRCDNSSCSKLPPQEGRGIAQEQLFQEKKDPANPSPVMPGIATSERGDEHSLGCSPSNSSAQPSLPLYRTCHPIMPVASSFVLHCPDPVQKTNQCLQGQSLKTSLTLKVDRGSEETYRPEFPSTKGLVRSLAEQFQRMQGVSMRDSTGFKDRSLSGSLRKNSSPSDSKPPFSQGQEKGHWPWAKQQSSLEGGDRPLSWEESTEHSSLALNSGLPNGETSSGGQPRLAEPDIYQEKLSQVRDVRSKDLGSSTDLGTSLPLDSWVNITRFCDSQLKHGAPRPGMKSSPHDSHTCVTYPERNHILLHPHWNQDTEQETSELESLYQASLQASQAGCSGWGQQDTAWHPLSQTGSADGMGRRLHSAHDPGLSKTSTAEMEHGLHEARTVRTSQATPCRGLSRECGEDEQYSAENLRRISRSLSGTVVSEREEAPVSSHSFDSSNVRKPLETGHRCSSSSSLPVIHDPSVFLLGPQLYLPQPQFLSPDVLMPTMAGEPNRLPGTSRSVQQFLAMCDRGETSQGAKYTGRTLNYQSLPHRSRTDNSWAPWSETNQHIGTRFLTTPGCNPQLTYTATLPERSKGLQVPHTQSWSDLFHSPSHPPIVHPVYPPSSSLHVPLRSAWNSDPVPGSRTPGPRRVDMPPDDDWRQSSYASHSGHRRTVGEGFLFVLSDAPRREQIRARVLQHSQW
Procedure, shortened: as §1

[7] = target: USP7 (UniProt Q93009)
Chain of USP7 (Q93009 whole entry, looked up): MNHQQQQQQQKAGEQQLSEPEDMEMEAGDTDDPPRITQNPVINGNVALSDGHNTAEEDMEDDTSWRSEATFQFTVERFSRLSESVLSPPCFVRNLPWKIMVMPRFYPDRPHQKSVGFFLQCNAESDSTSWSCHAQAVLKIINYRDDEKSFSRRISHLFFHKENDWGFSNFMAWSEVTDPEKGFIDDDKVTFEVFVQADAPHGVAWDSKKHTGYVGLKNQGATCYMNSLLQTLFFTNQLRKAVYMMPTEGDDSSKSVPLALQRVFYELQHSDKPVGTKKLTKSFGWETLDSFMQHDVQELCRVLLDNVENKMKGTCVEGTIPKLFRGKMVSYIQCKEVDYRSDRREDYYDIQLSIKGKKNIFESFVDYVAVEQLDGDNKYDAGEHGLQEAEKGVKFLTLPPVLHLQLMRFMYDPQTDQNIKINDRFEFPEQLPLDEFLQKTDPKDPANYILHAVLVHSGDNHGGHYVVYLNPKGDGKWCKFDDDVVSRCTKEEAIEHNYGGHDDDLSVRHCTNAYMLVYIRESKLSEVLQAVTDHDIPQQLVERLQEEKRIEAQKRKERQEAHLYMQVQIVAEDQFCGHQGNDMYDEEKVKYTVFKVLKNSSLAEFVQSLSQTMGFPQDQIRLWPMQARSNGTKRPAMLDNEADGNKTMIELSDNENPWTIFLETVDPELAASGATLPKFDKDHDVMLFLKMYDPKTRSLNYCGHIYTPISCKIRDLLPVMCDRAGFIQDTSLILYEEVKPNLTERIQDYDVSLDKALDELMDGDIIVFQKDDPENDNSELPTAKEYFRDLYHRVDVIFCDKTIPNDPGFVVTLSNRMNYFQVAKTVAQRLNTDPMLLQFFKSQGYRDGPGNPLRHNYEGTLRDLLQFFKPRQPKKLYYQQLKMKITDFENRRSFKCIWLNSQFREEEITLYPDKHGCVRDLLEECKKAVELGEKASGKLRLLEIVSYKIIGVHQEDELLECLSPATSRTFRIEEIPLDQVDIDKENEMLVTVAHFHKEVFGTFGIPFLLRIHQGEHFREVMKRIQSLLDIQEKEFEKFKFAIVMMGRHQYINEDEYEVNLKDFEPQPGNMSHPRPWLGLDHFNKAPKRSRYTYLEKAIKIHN
Procedure, shortened: as §1

[8] = target: T5, USP8 (UniProt P40818)
T5 sequence (whole entry): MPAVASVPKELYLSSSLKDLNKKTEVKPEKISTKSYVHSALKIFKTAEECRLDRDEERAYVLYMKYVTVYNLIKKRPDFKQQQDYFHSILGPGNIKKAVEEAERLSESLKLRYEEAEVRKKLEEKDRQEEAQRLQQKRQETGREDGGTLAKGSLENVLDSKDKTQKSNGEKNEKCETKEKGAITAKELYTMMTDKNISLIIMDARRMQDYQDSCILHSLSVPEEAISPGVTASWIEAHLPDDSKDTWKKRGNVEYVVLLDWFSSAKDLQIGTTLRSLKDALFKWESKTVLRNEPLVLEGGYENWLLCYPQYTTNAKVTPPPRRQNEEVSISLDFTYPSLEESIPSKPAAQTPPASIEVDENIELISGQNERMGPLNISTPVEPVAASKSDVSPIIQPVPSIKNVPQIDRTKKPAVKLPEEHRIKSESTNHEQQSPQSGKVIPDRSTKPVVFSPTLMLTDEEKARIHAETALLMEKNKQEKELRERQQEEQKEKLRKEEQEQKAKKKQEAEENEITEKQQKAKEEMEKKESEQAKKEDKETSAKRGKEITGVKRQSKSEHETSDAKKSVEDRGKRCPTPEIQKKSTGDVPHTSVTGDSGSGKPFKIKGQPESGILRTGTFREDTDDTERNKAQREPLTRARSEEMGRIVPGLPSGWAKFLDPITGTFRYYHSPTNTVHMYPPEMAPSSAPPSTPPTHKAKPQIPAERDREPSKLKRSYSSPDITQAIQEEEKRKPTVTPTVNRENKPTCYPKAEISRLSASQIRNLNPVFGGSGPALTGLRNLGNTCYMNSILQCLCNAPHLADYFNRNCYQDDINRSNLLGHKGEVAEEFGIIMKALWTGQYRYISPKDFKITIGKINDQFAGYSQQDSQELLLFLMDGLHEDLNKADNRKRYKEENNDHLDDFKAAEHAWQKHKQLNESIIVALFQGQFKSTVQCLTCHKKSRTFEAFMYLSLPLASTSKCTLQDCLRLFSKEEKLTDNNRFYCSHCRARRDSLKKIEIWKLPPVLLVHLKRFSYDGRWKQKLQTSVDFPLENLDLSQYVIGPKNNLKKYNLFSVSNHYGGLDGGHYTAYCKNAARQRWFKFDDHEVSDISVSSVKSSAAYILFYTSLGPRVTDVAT
Procedure, shortened: as §1

Measured: log2 ratio of Biotin-Ahx-Ub-VS probe labelling

Cc1cc(CC(C)NC(=O)CCl)n[nH]1 (stereo not drawn)
inactive: [1] -0.515 | [2] -0.086 | [3] 0.219 | [4] -0.0294 | [5] -0.0909 | [6] -0.195 | [7] -0.0248 | [8] -0.57
